Experiment [1] deals with T1, Methionyl-tRNA synthetase, putative (Leishmania donovani (strain BPK282A1)) (UniProt E9BF75).
T1 sequence (whole entry): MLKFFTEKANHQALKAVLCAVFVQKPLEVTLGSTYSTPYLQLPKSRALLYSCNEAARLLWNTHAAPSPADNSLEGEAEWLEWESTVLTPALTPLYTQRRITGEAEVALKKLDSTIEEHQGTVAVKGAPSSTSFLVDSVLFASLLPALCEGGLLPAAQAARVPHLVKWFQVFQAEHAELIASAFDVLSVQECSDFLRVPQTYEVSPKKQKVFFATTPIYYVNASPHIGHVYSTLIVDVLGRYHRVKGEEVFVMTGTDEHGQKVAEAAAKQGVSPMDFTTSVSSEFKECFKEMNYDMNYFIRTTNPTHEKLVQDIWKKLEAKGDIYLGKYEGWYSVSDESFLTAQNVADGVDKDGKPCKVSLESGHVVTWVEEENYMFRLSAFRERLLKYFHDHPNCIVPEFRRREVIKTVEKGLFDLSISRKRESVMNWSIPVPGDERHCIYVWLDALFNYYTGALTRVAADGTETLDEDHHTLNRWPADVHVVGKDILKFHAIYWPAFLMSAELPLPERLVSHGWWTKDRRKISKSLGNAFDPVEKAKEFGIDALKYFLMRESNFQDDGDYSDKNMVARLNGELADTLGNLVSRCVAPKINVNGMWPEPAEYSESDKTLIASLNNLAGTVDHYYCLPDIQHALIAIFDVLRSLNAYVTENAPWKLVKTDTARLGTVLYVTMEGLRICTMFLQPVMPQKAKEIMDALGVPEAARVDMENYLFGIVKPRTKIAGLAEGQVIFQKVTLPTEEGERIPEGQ
Nature of the experiment: Leishmania donovani Methionine tRNA synthetase (LdMetRS):v7. Dose response assay. The experiment is classed as functional. Set-up: conc 80 nM, time 150 minutes.

Experiment [2] addresses Protein translocase subunit SecA (Escherichia coli (strain K12)) (UniProt P10408). In words: Assay to Identify E. coli SecA ATPase Inhibitors. The following applies: 30 µM. Set-up: scale not given: direction of the effect not stated beside the values. The experiment is classed as functional.
Experiment [3] concerns the target T2, Ubiquitin-activating enzyme e1, putative (Leishmania donovani (strain BPK282A1)) (UniProt E9BSI1).
T2 sequence (whole entry): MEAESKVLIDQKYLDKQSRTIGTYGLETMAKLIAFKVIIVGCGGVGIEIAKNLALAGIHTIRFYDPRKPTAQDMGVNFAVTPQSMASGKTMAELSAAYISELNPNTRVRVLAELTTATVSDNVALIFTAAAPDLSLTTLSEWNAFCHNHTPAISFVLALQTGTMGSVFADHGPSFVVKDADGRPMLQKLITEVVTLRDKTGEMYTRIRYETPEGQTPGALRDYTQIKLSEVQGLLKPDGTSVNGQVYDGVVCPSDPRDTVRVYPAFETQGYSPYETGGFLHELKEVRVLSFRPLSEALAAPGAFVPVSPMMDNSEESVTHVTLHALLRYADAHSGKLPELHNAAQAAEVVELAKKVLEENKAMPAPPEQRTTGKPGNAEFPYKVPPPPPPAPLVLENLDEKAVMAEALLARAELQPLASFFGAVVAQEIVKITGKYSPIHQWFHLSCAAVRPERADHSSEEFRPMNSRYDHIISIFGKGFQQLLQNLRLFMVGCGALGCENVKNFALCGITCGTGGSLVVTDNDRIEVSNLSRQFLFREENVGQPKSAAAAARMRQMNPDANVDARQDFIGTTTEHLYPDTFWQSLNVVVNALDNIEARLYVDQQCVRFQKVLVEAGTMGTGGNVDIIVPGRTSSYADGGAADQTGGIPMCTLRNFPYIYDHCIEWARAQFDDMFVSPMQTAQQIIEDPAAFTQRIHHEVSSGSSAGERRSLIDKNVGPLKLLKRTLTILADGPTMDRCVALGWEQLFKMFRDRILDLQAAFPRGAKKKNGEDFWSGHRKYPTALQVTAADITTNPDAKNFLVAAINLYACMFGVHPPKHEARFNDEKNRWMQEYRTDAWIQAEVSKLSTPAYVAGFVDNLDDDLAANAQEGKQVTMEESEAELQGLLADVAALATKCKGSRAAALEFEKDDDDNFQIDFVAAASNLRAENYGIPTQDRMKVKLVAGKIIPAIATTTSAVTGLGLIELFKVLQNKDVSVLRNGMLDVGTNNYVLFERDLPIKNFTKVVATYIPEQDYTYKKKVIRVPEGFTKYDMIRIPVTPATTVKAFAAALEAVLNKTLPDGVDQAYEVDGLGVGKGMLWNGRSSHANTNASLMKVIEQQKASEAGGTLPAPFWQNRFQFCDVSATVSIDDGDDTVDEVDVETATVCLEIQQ
In words: Leishmania donovani Ubiquitin Activating Enzyme (LdE1). The following applies: 30 µM. The arrangement: scale not given: direction of the effect not stated beside the values. The experiment is classed as functional.

The target in experiment [4] is T3, Aspartate--tRNA(Asp/Asn) ligase (Mycobacterium tuberculosis (strain ATCC 25618 / H37Rv)) (UniProt P9WFW3). Note: in the data most compounds retested in dose-response had high values.
T3 sequence (whole entry): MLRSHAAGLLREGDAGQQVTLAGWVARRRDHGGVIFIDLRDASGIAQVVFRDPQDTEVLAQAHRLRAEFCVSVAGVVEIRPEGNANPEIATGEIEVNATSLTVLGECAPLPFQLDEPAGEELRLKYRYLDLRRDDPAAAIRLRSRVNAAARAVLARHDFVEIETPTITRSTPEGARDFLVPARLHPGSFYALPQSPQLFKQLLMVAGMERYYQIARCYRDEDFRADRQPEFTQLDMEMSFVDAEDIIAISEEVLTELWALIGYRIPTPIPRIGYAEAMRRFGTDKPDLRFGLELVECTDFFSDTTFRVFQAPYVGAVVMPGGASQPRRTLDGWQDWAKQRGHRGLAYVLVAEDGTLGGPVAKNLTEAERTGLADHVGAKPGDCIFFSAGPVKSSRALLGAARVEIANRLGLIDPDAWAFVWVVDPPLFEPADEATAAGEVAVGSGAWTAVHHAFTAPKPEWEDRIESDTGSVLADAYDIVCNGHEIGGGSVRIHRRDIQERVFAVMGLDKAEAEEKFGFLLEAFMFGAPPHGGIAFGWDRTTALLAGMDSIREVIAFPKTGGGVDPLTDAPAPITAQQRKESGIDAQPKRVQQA
In words: Assay for Asp RNA synthetase-1 from Mycobacterium tuberculosis. The experiment is classed as functional. Set-up: scale not given: direction of the effect not stated beside the values. The following applies: 30 µM.

The target in experiment [5] is AMP-activated protein kinase, AMPK (Homo sapiens) (UniProt P54646+O43741+P54619+Q9UGJ0+Q9Y478+Q13131+Q9UGI9). In words: AMP-dependent Kinase enzyme assay. An in vitro enzyme assay that detects ADP turnover that is directly proportional to AMPK activity. This uses naive AMPK that is activated during the assay with MK-8722. The experiment is classed as functional. The arrangement: scale not given: direction of the effect not stated beside the values. The following applies: 30 µM.

The target of experiment [6] is Sialic acid-binding Ig-like lectin 9 (Homo sapiens) (UniProt Q9Y336). In words: Hs-Siglec9 ALPHAscreen SOP 20170721. Set-up: scale not given: direction of the effect not stated beside the values. The following applies: 10 µM. A general note: Alpha assays give light when donor and acceptor beads are brought close together.
The subject of experiment [7] is Trypanosoma cruzi. Nature of the experiment: Trypanosoma cruzi phosphomannomutase and mannose-1-phosphate guanylyltransferase assay. The experiment is classed as functional. Set-up: scale not given: direction of the effect not stated beside the values. The following applies: 10 µM.
In experiment [8] the target is T4, Arginase-2, mitochondrial (Homo sapiens) (UniProt P78540).
T4 sequence (whole entry): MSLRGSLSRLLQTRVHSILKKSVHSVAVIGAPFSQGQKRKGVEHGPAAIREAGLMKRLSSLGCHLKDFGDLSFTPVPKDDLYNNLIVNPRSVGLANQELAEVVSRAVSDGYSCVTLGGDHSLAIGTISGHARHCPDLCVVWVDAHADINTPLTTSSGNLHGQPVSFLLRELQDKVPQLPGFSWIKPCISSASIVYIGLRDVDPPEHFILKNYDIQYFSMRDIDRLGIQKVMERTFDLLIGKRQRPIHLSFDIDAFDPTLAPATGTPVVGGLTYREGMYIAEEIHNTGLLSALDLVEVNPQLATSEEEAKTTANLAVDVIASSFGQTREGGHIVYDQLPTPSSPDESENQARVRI
In words: in vitro enzyme assay to detect the production of urea directly proportional to the activity of Arginase II. The experiment is classed as functional. The arrangement: scale not given: in the data most compounds retested in dose-response had high values.

The target of experiment [9] is T5, Proteasome subunit beta (Trypanosoma cruzi) (UniProt O96673).
T5 sequence (whole entry): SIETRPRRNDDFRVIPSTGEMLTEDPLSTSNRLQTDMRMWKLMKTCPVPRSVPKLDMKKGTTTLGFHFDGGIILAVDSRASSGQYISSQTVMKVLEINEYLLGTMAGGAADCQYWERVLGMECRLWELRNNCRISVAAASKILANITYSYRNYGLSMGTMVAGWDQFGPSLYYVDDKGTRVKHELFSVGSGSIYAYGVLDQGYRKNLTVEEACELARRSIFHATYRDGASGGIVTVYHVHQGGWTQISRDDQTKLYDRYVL
In words: Trypanosoma cruzi proteasome chymotrypsin-like activity (TcProtChymo) assay. The following applies: 9.37 µM. The arrangement: scale not given: in the data most compounds retested in dose-response had high values. The experiment is classed as functional.

The species named for experiment [10] is Homo sapiens. Nature of the experiment: To identify inhibition of the IFN signalling (Jak-Stat) pathway via expression of an eGFP reporter gene under the control of an IFN-stimulated response element (ISRE) containing MxA promoter. The experiment is classed as functional. The arrangement: scale not given: direction of the effect not stated beside the values. The following applies: 30 µM. Background: In a reporter assay the amount or activity of a reporter protein is the signal.

The target of experiment [11] is Shiga toxin 2 (Escherichia coli O157:H7) (UniProt P09385+P09386). In words: E. coli 0.157:H7 Shiga Toxin SOP - stx2 screening assay. The experiment is classed as functional. The arrangement: scale not given: direction of the effect not stated beside the values. The following applies: 30 µM.
In experiment [12] the target is T6, Tyrosyl-tRNA synthetase, putative (Trypanosoma cruzi (strain CL Brener)) (UniProt Q4DSP6).
T6 sequence (whole entry): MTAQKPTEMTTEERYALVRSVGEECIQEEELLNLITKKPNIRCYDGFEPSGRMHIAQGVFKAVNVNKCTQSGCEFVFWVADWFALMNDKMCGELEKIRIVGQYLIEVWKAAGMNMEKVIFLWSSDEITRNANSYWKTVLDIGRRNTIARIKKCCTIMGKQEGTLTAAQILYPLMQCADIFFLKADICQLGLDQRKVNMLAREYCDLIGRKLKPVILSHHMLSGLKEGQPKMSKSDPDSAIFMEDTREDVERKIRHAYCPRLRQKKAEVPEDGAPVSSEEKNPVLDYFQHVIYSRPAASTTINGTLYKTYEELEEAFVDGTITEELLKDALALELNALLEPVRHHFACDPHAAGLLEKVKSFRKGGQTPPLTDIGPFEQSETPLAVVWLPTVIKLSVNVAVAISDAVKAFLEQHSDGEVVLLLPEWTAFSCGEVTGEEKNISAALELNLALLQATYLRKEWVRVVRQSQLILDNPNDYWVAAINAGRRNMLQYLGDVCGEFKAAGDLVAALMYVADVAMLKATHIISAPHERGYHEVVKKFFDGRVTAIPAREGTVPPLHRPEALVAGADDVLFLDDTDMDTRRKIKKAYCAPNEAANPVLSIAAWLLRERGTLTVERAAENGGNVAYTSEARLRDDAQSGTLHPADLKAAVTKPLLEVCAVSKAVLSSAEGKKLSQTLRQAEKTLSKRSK
Nature of the experiment: Trypanosoma cruzi tyrosyl tRNA synthetase (TcYRS) _High Tyrosine SOP. The experiment is classed as functional. Set-up: scale not given: in the data most compounds retested in dose-response had high values. The following applies: 30 µM.

Experiment [13] deals with T6, Tyrosyl-tRNA synthetase, putative (Trypanosoma cruzi (strain CL Brener)). In words: Trypanosoma cruzi tyrosyl tRNA synthetase (TcYRS) SOP. The following applies: 30 µM. The experiment is classed as functional. The arrangement: scale not given: direction of the effect not stated beside the values.
The target of experiment [14] is Chromo domain-containing protein 1 (Saccharomyces cerevisiae (strain ATCC 204508 / S288c) (Baker's yeast)) (UniProt P32657). Nature of the experiment: ScCHD-1 Enzyme Inhibition Assay. The arrangement: scale not given: in the data most compounds retested in dose-response had high values. The following applies: 30 µM. The experiment is classed as functional.

Among the data in ChEMBL document CHEMBL3988442, “University of Dundee, Small-Polar-MMV Screening Library” (2021) are PXC50 and Percent Effect values, retold here.

Each structure is given as a SMILES string. For part of these data: Results with a measured potency or affinity are listed apart.

Chain of Chromo domain-containing protein 1 (Saccharomyces cerevisiae (strain ATCC 204508 / S288c) (Baker's yeast)) (P32657 whole entry, the tested form may be a part): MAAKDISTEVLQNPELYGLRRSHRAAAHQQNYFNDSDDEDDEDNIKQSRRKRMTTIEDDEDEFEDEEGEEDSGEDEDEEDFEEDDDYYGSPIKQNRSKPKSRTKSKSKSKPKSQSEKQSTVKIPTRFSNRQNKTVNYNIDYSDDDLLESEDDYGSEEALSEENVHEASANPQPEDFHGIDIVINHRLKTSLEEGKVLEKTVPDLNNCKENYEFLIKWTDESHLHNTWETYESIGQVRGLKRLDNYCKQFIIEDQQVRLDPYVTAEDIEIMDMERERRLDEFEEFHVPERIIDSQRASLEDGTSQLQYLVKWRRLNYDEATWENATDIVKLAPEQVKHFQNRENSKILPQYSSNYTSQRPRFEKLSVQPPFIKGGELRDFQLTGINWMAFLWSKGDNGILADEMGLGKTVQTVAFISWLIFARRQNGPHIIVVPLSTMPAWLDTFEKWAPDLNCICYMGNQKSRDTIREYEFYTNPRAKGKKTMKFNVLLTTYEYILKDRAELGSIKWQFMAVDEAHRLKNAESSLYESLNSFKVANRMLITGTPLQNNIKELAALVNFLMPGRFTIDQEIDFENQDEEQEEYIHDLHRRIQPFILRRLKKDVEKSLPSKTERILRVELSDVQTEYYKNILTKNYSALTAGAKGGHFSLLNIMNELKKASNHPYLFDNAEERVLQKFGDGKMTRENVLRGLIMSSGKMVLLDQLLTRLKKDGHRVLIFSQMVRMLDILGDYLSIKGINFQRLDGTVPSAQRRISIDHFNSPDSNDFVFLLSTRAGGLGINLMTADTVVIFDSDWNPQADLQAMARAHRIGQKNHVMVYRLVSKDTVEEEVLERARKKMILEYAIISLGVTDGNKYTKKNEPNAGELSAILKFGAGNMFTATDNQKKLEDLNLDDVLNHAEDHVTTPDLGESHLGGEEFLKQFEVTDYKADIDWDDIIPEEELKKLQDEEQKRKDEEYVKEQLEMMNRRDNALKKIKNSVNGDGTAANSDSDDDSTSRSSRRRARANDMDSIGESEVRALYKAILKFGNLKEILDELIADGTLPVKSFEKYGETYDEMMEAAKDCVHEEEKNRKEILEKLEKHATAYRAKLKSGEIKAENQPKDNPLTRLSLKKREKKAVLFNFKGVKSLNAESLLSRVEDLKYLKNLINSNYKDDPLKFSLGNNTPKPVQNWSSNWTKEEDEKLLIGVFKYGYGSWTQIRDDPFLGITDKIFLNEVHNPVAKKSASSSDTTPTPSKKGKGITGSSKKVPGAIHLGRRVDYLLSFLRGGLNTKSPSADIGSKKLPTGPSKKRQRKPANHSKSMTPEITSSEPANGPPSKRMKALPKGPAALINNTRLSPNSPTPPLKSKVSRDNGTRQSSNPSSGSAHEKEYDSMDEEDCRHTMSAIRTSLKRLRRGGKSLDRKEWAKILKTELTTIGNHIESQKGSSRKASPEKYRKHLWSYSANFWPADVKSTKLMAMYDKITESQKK
Chain of Protein translocase subunit SecA (Escherichia coli (strain K12)) (P10408 whole entry): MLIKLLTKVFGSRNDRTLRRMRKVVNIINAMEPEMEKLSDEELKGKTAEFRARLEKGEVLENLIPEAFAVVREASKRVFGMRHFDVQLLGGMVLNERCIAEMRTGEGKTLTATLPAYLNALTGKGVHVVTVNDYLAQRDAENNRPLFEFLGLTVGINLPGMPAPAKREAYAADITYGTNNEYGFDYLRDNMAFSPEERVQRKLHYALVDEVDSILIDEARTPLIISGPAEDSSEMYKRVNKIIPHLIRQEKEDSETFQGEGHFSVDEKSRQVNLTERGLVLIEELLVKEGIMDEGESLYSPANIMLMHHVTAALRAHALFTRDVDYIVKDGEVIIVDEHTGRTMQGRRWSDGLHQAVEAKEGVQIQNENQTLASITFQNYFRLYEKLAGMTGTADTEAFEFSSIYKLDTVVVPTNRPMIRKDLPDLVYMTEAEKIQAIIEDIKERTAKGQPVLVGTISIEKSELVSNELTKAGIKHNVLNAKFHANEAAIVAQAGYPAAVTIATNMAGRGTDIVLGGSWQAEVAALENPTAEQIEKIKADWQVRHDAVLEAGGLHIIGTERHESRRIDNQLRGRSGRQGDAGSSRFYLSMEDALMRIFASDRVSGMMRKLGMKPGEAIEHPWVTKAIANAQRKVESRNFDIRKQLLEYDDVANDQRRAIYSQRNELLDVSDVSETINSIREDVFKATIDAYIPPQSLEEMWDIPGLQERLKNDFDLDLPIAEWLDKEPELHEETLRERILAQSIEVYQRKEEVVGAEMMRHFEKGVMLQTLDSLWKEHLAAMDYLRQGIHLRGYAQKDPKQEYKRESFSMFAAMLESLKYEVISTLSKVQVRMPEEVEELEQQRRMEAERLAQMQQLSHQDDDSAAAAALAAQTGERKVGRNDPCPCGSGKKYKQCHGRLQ
Chain of Sialic acid-binding Ig-like lectin 9 (Homo sapiens) (Q9Y336 whole entry): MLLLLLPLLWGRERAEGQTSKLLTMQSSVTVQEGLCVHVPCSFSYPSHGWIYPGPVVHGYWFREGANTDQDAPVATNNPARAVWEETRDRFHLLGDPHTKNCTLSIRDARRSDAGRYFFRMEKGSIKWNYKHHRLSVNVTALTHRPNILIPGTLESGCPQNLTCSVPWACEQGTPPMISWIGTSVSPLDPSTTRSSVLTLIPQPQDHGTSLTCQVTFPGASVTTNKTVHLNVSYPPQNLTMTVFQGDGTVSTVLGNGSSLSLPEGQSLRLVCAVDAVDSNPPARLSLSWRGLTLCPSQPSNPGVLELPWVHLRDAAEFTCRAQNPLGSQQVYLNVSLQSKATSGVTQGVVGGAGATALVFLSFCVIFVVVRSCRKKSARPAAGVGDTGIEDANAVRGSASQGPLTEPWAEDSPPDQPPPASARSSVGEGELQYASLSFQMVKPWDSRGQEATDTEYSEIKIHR

`Oc1ccc(Cl)cc1Cl`: the PXC50 in [1] (MAX_EFFECT 9.315589354) and in experiment [1] (MAX_EFFECT 10.1511879) was < 3 throughout.
With `COc1cccc(CC(C)NC(=O)NCc2ccn(C)c2)c1` (stereo unspecified), the PXC50 in experiment [1] (MAX_EFFECT 39.40455342), in experiment [1] (MAX_EFFECT 41.30434783) and in experiment [1] (MAX_EFFECT 46.2585034) was < 4 throughout.
`NCC(O)c1cc(Cl)cc(Cl)c1` (stereo unspecified): the PXC50 in experiment [1] (MAX_EFFECT 9.287257019) and in [1] (MAX_EFFECT 13.11787072) was < 3 each time.
Take `O=C1CSC(c2ccc(O)c(Cl)c2)c2c(n(C3CCOCC3)[nH]c2=O)N1` (stereo unspecified): the Percent Effect was -3.7% in experiment [2]; 20% in experiment [3]; -0.726% in experiment [4]; 0.0426% in [5]; 4.6% in experiment [6]; 2.36% in experiment [7]. The Percent Effect in [8] (30 µM) is 4.87%; in [8] (33.3 µM), -14.3%; in experiment [9], 8.87%; in [10], 8.4%; in experiment [11], -12.7%; in [12] it was 9.52%. Moreover, the Percent Effect in experiment [13] was 17.9%; in experiment [14], -15.1%.
